# Compound activity as filed in PubChem BioAssay.
# MITF act: increases MITF-driven TRPM1 promoter luciferase signal | SK-MEL-5 TRPM1-promoter luciferase, 24 h; % of positive control, neutral wells = 0 | activation, % at 12.5 µM | actives 0.75% (n = 300,000) | AID 588334;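 active = mean activation of at least 80% with every replicate also reaching 80%; inconclusive = mean reaches 80% but some replicate falls short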;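 note: 0% = neutral control wells and 100% = parthenolide positive control wells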
# esBAF inh: inhibitors of esBAF chromatin remodeling in mouse ES cells; Bmi1-luciferase knock-in reporter, 24 h; 100% = twice the neutral-well signal; reporter increase, % at 12.5 µM; actives 2% (n = 350,000); AID 602393; in the data active = activation above about 40%; inconclusive = no clear call, values can overlap the other calls;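 note: 0% = median of the plate's neutral control wells and 100% = double that signal; a rise in the Bmi1 reporter signal indicates esBAF inhibition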
# HSF1 inh: HSF1 inhibition | actives 0.77% (n = 300,000) | activity change, negative = inhibition, % at 7.5 µM (by protocol) | AID 2098 | NIH3T3-HGL HSE-luciferase, MG132-induced, luminescence 8 h; stronger effect = lower value;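 active = more than half of replicate wells show activity change below -50%, luminescence cut by over half; inconclusive = some wells, but at most half, below -50%; inactive = no replicate well below -50%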;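 note: luciferase reports HSF-1 transcriptional activity via heat shock element; 0% = median of DMSO wells and -100% = zero luminescence signal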
# HSF1 activator: increases HSF-1 driven luciferase reporter signal; activation, % at 9 µM; NIH3T3-HGL HSF-1 luciferase reporter, MG132, 8 h; 100% = twice DMSO control signal; actives 1.7% (n = 300,000);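 active = mean replicate activation of at least 50% with a set share of replicates each reaching 50%; inconclusive = only one of those two conditions met; inactive = mean below 50% and too few replicates reaching it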;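 note: 0% = median of the neutral control wells and 100% = twice that signal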
# Wnt bcat act: activators of Wnt/beta-catenin signaling. Wnt/beta-catenin reporter cell assay, activator, plate reader. activation, % at 9.35 µM. actives 1.2% (n = 300,000). AID 743398; in the data active = activation above about 30%, passing the limit was not always enough; inconclusive = no clear call, values can overlap the other calls;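 note: 0% = neutral control wells and 100% = positive control wells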
# The depositor's hits bear a star; u = inconclusive; x = not tested or not shown. Only some compounds are listed: those with a hit (about 3.9% of all), similar ones and a draw of the others.
SMILES,MITF act,esBAF inh,HSF1 inh,HSF1 activator,Wnt bcat act
CCN(c1ccccc1)S(=O)(=O)c1cc(NC(=O)Nc2ccccc2C#N)ccc1Cl,2,x,17,59*,-3
CCC(=O)NCCc1nc2cc(NC(=O)c3ccc(Cl)cc3)ccc2n1C,123*,30,3,14,37*
O=C(NCc1ccccn1)Nc1cccc(Cl)c1,136*,39,29,56*,38*
C[C@H]1CN([C@@H](C)CO)C(=O)c2cc(-c3cccnc3)cnc2O[C@H]1CN(C)C(=O)Nc1ccc(C(F)(F)F)cc1,x,-5,x,x,x
COc1cc(NC(=O)c2ccccc2Cl)ccc1NC(=O)c1ccco1,92*,51*,55,71*,17
COc1ccc(NC(=O)N(C)C[C@H]2OCCCC[C@@H](C)Oc3ccc(NC(=O)Nc4c(C)noc4C)cc3C(=O)N([C@H](C)CO)C[C@@H]2C)cc1,x,-7,x,x,x
C(=C\c1ccco1)/c1nc2ccccc2[nH]1,-2,x,6,-9,52*
CCCC(=O)Nc1ccc2c(c1)C(=O)N(C)C[C@H](OC)[C@@H](C)CN(C(C)=O)[C@@H](C)CO2,x,-6,x,x,x
CC(=O)c1cccc(OCc2cc(C(=O)NCc3nc(C)c(C)s3)no2)c1,68,48*,17,39,10
Cc1ccc(OCC(=O)Nc2sc3c(c2C#N)CCC3)cc1,111*,35,21,36,12
O=C1C(=Cc2ccccn2)CCc2ccccc21,x,64*,x,x,u
O=C(NCCc1ccccc1)c1ccc(Cl)nc1,59,-7,17,23,39*
COc1ccc(S(=O)(=O)N(C)C[C@@H]2Oc3ccc(NC(=O)NC4CCCCC4)cc3C(=O)N([C@@H](C)CO)C[C@H]2C)cc1,x,3,x,x,x
CCC(NC(=O)c1cncc(Br)c1)c1ccccc1 (centres undefined),-3,-6,0,-4,31*
O=C(Cc1ccsc1)Nc1ccc(S(=O)(=O)C(F)F)cc1,34,16,-64*,-71,-2
CN(c1ncnc(N)c1[N+](=O)[O-])C1CCCCC1,39,-10,-40,-45,-1
COCC(=O)Nc1ccc2c(c1)[C@@H]1C[C@H](CC(=O)NCc3ccc(OC)cc3)O[C@H](CO)[C@@H]1O2,x,-2,x,x,x
CC(C)OC(=O)CSc1nc2cc3c(cc2cc1C#N)OCO3,x,59*,10,19,x
CNC(=S)Nc1ccc(OCc2ccccc2)cc1,19,41*,8,18,2
COc1ccc(C(CC(=O)c2ccc(C)cc2)Sc2ccccc2N)cc1 (centres undefined),x,60*,x,x,47*
CO[C@H]1CN(C)C(=O)c2cc(NC(=O)c3ccccc3)ccc2OC[C@@H](C)N(C(=O)CN(C)C)C[C@@H]1C,x,-4,x,x,x
COc1ccccc1C1=NOC(COC(=O)c2ccc([N+](=O)[O-])cc2)C1 (centres undefined),x,x,1,17,41*
OC(c1ccccc1)c1nc(-c2ccccc2)cs1 (centres undefined),x,52*,x,x,1
C[C@@H]1CN([C@H](C)CO)C(=O)c2cc(NC(=O)Nc3ccccc3)ccc2O[C@@H]1CN(C)Cc1ccc(C(=O)Nc2ccccc2N)cc1,x,-18,x,x,x
C[C@H]1CN([C@@H](C)CO)C(=O)c2cc(/C=C/c3ccccc3)cnc2O[C@@H]1CN(C)C(=O)c1ccc2c(c1)OCO2,x,0,x,x,x
SMILES,MITF act,esBAF inh,HSF1 inh,HSF1 activator,Wnt bcat act
c1ccc(Nc2ccnc(Nc3ccccc3)n2)cc1,65,45*,12,46,71*
CC(=O)N[C@@H]1C=C[C@@H](CC(=O)NCc2ccc(Cl)cc2)O[C@H]1CO,x,5,x,x,x
CN(CCc1cn[nH]c1)Cc1nc(C(c2ccccc2)c2ccccc2)no1,-4,-3,6,46,-1
C[C@@H]1CN([C@@H](C)CO)C(=O)c2cc(/C=C/c3ccccc3)cnc2O[C@H]1CN(C)S(=O)(=O)c1cn(C)cn1,x,-2,x,x,x
C[C@H]1CN([C@@H](C)CO)C(=O)c2cc(NC(=O)Cc3ccccc3)ccc2O[C@@H]1CN(C)Cc1ccc(-c2ccccc2)cc1,x,-1,x,x,x
COc1ccc(C2CC(c3ccc(OC)c(OC)c3)=NN2S(C)(=O)=O)cc1 (centres undefined),87*,71*,18,29,45*
CCNC(=O)C[C@@H]1CC[C@@H](NC(=O)C2CCOCC2)[C@@H](CO)O1,x,-1,x,x,x
COc1cccc(-c2ccc3c(c2)[C@H]2[C@H](CCN2S(=O)(=O)C2=NC(C)C=N2)[C@@H](CO)N3C)c1 (some centres undefined),x,1,x,x,x
CO[C@@H]1CN(C)C(=O)c2ccc(NS(=O)(=O)c3cn(C)cn3)cc2OC[C@@H](C)N(CCC(F)(F)F)C[C@@H]1C,x,-6,x,x,x
COc1ccc(S(=O)(=O)N(C)C[C@@H]2OCCCC[C@H](C)Oc3ccc(NC(=O)Cc4ccccc4)cc3C(=O)N([C@@H](C)CO)C[C@H]2C)cc1,x,0,x,x,x
CC(=O)N/N=C\c1ccccc1OC/C=C/c1ccccc1,u,70*,1,11,42*
Cc1ccc2occ(/C=N/NC(=O)c3ccccc3O)c(=O)c2c1,-14,12,-9,-11,-1
O=C(C[C@H]1CC[C@@H]2[C@H](COC[C@H](O)CN2Cc2cccc(F)c2)O1)NCC1CCCCC1,x,-1,x,x,x
Cc1noc(C)c1NC(=O)Nc1ccc2c(c1)C(=O)N([C@@H](C)CO)C[C@H](C)[C@H](CN(C)Cc1ccc(C(F)(F)F)cc1)OCCCC[C@H](C)O2,x,-6,x,x,x
O=C(C[C@@H]1C[C@H]2c3cc(NC(=O)C4CCOCC4)ccc3O[C@H]2[C@@H](CO)O1)NCc1cccnc1,x,1,x,x,x
COc1cc(C=NNc2ccccc2)ccc1OC(=O)c1ccccc1,x,41*,x,x,17
CCOC(=O)N1CCN(C(=O)c2cc(COc3cccc(C(C)=O)c3)on2)CC1,10,42*,10,2,10
O=C(OCC(=O)c1ccc(Br)s1)c1ccc(O)cc1,40,76*,x,x,43*
COc1ccc(-c2nc3ccccc3n2Cc2ccccc2)cc1,11,6,3,11,1
Cc1ccc(C(=O)CNc2ccc(C)c(Cl)c2)cc1,37,x,4,39,x
C=C1C(=O)C2=CC1CCC(=O)C1(C)CCC(OC(C)=O)C(C)(C)C1CC2O (centres undefined),-101,x,89*,89*,-25
O=C(Nc1ccc2c(c1)OCCO2)c1ccc(Br)s1,16,x,8,44,-4
COc1ccccc1-n1nc(C)cc1N,5,-6,3,-3,-1
CN1C(=O)c2cc(NC(=O)c3cccs3)ccc2OC[C@H]2O[C@@H](CC(=O)N3CCOCC3)CC[C@@H]21,x,1,x,x,x
Cc1cc(NC(=O)CSc2cc(C)c3ccccc3n2)no1,13,x,x,x,-2
SMILES,MITF act,esBAF inh,HSF1 inh,HSF1 activator,Wnt bcat act
O=C(CSc1ncnc2c1nnn2Cc1ccccc1)NC1CCCCC1,-12,11,66,80*,-1
CN1C(=O)c2cc(NC(=O)c3ccccc3)ccc2OC[C@H]2O[C@H](CC(=O)NCC3CC3)CC[C@H]21,x,0,x,x,x
Oc1ccc(Cl)cc1/C=C/c1ccc2cccc(O)c2n1,-1,x,29,58*,16
COc1ccccc1C(=O)COC(=O)c1ccccc1O,0,u,28,47,9
CC(Cc1cccs1)NC(=O)Nc1ccc(Cl)cc1 (centres undefined),51,x,30,62*,58*
O=C(NC1CCCC1)c1cc(-c2ccc(Cl)cc2Cl)on1,97*,19,19,50,28
Cc1ccc(C(=O)Nc2sc3c(c2C(=O)O)CCC(C)C3)o1 (centres undefined),37,49*,x,x,11
O=C(Nc1nnc(-c2ccccc2)s1)c1ccccc1F,x,70*,-3,-16,24
